From PubChem BioAssay AID2284198 (EPA ToxCast)
Activity calls are given as the source filed them. The calls were made as follows: active = hit-call score of the fitted dose curve at least 0.9, where 1 is the maximum; inactive = score below 0.9.

What follows are compounds tested against human Adenosine Transporter, SLC29A1 (gene 2030) (UniProt Q99808) (assay: ERF_TW_TR_hSLC35B3: Eurofins (ERF) Transporter Radioligand Binding LeadHunter Assay for human Adenosine Transporter Antagonism).
Method: ERF_TW_TR_hSLC35B3 is a biochemical, single-readout assay that uses extracted gene-proteins in a cell-free assay. Measurements were taken 1 hour after chemical dosing in a 96-well plate. See Adenosine Human Transporter Binding (Antagonist Radioligand) Assay, Panlabs.ERF_TW_TR_hSLC35B3 is an assay component calculated from the ERF_TW_TR_hSLC35B3 assay. It is designed to measure radioligand binding using a type of binding reporter as detected by scintillation counting with radiometry technology.Data from the assay component ERF_TW_TR_hSLC35B3 was analyzed at the assay endpoint, ERF_TW_TR_hSLC35B3, in the positive analysis fitting direction relative to DMSO as the negative control and baseline of activity. Using a type of binding reporter, loss-of-signal activity can be used to understand changes in transporter binding as they relate to gene SLC29A1. To generalize the intended target to other relatable targets, this assay endpoint is annotated to the transporter intended target family, where the subfamily is nucleoside transporter.
This assay measures binding of [3H]Nitrobenzylthioinosine to sites associated with the transporter of adenosine. Human adenosine transporter membranes are prepared in Tris-HCl buffer pH 7.4. A 24 ug aliquot of membrane is incubated with 0.5 nM [3H]Nitrobenzylthioinosine for 60 minutes at 25C. Non-specific binding is estimated in the presence of 5 uM nitrobenzylthioinosine. Membranes are filtered and washed, the filters are then counted to determine [3H]Nitrobenzylthioinosine specifically bound. Compounds are screened at 10 uM.Test Sample Requirements: Minimum for 1) Screen: 25 ul of 10 mM stock -OR- 1 mg (pre-weighed). 2) Dose Response: 60 ul of 10 mM stock -OR- 1 mg (pre-weighed).

Sequence of human Adenosine Transporter, SLC29A1 (gene 2030) (Q99808 whole entry, looked up): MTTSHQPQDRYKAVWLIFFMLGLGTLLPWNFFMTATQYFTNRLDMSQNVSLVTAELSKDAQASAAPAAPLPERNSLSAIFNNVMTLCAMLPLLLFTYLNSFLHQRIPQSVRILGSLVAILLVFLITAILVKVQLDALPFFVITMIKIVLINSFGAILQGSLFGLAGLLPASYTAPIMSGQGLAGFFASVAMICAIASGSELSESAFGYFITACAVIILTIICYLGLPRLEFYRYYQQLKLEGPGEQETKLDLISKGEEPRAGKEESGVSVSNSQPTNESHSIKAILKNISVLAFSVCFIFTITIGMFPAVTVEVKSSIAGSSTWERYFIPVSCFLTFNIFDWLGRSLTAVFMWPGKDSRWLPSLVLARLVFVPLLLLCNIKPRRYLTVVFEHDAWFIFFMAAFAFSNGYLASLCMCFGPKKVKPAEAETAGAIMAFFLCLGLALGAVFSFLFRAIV

AC50, active:
COc1cc(/C=C/C(=O)CC(=O)/C=C/c2ccc(O)c(OC)c2)ccc1O 98 nM
COc1cc(CCC(=O)CC(=O)CCc2ccc(O)c(OC)c2)ccc1O 574 nM
O=C(/C=C/c1ccc(O)cc1)CC(=O)/C=C/c1ccc(O)cc1 153 nM
